# Among all 220,000 compounds or so, about 16,000 (7.3%) were called active. About 25% were inconclusive and are not listed. What follows is part of a selection rich in actives, with near analogues and random picks from the rest. Unmarked numbers belong to inactive results. Calls follow the shape of the dose curve; as a rule, active = well fitted inhibition curve with a large enough effect (not every such curve was filed as active); inconclusive = small, poorly fitted or top-dose-only effect, or another doubt; inactive = no such curve, though single readings can be large or run the other way.
# Biological target: Aldehyde dehydrogenase 1A1 (Homo sapiens) (UniProt P00352)
# Assay: qHTS Assay for Inhibitors of Aldehyde Dehydrogenase 1 (ALDH1A1);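 as to activity, negative = inhibition: plate controls were no enzyme wells and a reference inhibitor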
# Conditions: Purified ALDH1A1, NADH fluorescence, propionaldehyde substrate; series mostly up to 75.3 µM; activity, negative = inhibition: at the top concentration
# Potency is read from the fitted curve at half-maximal effect.
# Chain of Aldehyde dehydrogenase 1A1 (Homo sapiens) (P00352 whole entry, looked up): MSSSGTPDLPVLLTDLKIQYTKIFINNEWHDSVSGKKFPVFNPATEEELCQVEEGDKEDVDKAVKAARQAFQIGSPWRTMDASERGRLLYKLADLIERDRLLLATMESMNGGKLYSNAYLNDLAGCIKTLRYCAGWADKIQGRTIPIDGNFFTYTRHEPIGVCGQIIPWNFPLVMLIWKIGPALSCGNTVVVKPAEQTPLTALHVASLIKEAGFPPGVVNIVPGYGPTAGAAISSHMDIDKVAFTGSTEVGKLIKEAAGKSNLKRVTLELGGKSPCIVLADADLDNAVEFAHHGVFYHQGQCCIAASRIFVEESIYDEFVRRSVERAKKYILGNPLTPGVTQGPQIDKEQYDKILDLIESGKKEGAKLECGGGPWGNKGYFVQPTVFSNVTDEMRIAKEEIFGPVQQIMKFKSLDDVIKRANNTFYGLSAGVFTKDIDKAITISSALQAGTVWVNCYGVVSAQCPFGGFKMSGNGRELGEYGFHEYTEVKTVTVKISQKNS
Compound,"activity, negative = inhibition",Potency
CCCc1nc2c([nH]1)C(c1cccnc1)C(C#N)=C(N)O2 (configuration not stated),–,7.94 µM (active)
NC(=O)C1(N2CCCCC2)CCN(C(=O)c2ccc(C#Cc3ccccc3)o2)CC1,-13.8%,–
COc1ccc(-c2csc(NC(=O)c3ccc(N4C(=O)CCC4=O)cc3)n2)cc1OC,5.15%,–
CC(C)N(C)C(=O)CCc1nnc(CCc2c[nH]c3ccccc23)o1,4.17%,–
CC(C)(C)C1CCC(C(=O)Nc2cccnc2)CC1 (configuration not stated),-3.75%,–
CCn1c(CSc2ncccn2)nnc1SCC(=O)N1c2ccccc2CC1C (configuration not stated),–,25.1 µM (active)
CS(=O)(=O)c1ccc2nc(NC(=O)C3C4C=CC(C4)C3C(=O)O)sc2c1 (configuration not stated),–,5.62 µM (active)
COc1cccc(Cn2c(=O)c(C)nc3cnc(Oc4ccccc4)nc32)c1,-15%,–
Cc1ccc(CN2CCC(N3CCC(C(=O)NCC4CCCO4)CC3)CC2)o1 (configuration not stated),-0.497%,–
CN(C)c1ccc(/C=N\S(=O)(=O)c2ccccc2)cc1,–,0.708 µM (active)
CCn1cc(C(=O)NCC2CCCO2)c(=O)c2cc(S(=O)(=O)N3CCCCC3)ccc21 (configuration not stated),–,15.8 µM (active)
Cc1ccc(NC(=O)C2(N3CCC3=O)CCCCC2)cc1,1.58%,–
CCCc1nc2sc3c(c2c(=O)n1NC(=O)CCCl)CCCC3,–,14.1 µM (active)
OCCC1CN(Cc2cccc(OC3CCCC3)c2)CCN1Cc1ccsc1 (configuration not stated),3.75%,–
COc1ccccc1NC(=O)C1=C(C)Nc2nnnn2C1c1cccc(Br)c1 (configuration not stated),-5.9%,–
CN(Cc1cc2cc(F)ccc2[nH]1)Cc1nc(-c2cnccn2)no1,-3.79%,–
CCOC(=O)c1nn(-c2cccc(C)c2)cc1C(=O)c1ccccc1,–,5.01 µM (active)
COc1ccc(N(CC(=O)Nc2ccc(C)cc2C)S(=O)(=O)c2ccccc2[N+](=O)[O-])c(OC)c1,4.62%,–
CCCCCCCCc1c(O)nc(-n2[nH]c(C)c(CCO)c2=O)[nH]c1=O,5.41%,–

Compound,"activity, negative = inhibition",Potency
CC(=O)N1N=C(c2ccccc2)OC1c1cccnc1 (configuration not stated),-7.83%,–
Cc1ccc(S(=O)(=O)NC(C(=O)N2CCOCCOCCOCCOCC2)c2ccccc2)cc1 (configuration not stated),-1.15%,–
O=C(Nc1ccn(Cc2ccccc2)n1)c1n[nH]c([N+](=O)[O-])c1Cl,-1.46%,–
C[C@H]1Cc2c(COc3ccccc3)nc3c(c2CO1)CN(C(=O)NCc1ccco1)CC3,-1.72% [at 13.5 µM],–
c1ccc(CCn2nnnc2CN2CCN(C3CCCC3)CC2)cc1,-1.52%,–
COC(=O)C(CC(=O)Nc1cc(C)ccc1C)Nc1ccccc1OC (configuration not stated),4.82%,–
OC(COc1cccc(OCC(O)CN2CCCC2)c1)CN1CCCC1 (configuration not stated),-4.35%,–
COC(=O)c1ccc(NC(=O)Nc2ccc(C)cc2)cc1,18.1%,–
O=c1[nH]n(-c2ccc([N+](=O)[O-])cc2)c(=O)c2ccccc12,0.106%,–
Cc1cc(C)n(-c2nnc(N3CCN(c4ccccc4)CC3)nn2)n1,4.54%,–
Cc1ccc(C(=O)NCCNS(=O)(=O)c2ccccc2)cc1,-6.04%,–
CC(C)OC(=O)Cn1nc(C(F)(F)F)c2c1CCCC2,-4.53%,–
Cc1ccc(-n2nc(C)c(/C=N/NC(=O)c3cccs3)c2Cl)cc1,2.29%,–
CCCC(O)(CCC)C(=O)NN(C(=O)CCl)c1cccc(C)c1,–,39.8 µM (active)
COC(=O)CN1C(=O)C(O)=C(C(C)=O)C1c1ccc([N+](=O)[O-])cc1 (configuration not stated),3.05%,–
O=C(Nc1ccccc1)c1ccc2c(c1)OCO2,13.2%,–
Cc1c(CCO)sc[n+]1CC(=O)OC12CC3CC(CC(C3)C1)C2,5.18%,–
CC(OC(=O)c1ccc2ccccc2n1)C(=O)c1ccccc1 (configuration not stated),-2.56%,–
Cc1ccc(S(=O)(=O)N2CCOCC2)cc1C(=O)OC1CCCCC1=O (configuration not stated),-0.864%,–

Compound,"activity, negative = inhibition",Potency
COc1cc(CNCCN(C)C)ccc1OCc1c(F)cccc1Cl,1.84%,–
CC1CN(C(=S)SCC(=O)c2ccccc2)CC(C)O1 (configuration not stated),0.843%,–
O=c1oc(/C=C/c2ccccc2)nc2ccccc12,5.64%,–
Nc1ccc(S(=O)(=O)Nc2nccc(/C=C/c3ccc(Br)s3)n2)cc1,-11.9%,–
CNC(=O)NC(=O)C(C)N1CCN(C/C=C/c2ccccc2)CC1 (configuration not stated),-7.23%,–
O=C(CSC1=Nc2ccccc2C2=NC(CC(=O)NCc3ccco3)C(=O)N12)NCc1ccco1 (configuration not stated),–,7.94 µM (active)
Cc1nc(CN2CCN(C(=O)CCc3nnc(Cc4c[nH]c5ccccc45)o3)CC2)cs1,2.48%,–
O=C(c1ccccc1)c1ccc(OC(=O)N2CCCC2)cc1,-4.99%,–
Cc1ccc(C(=O)CS(C)(=O)=O)cc1,-3.97%,–
CC(=O)CCC(=O)c1ccc2ccccc2c1,-5.73%,–
CCSC1=NCCN1C(=O)c1ccc(S(=O)(=O)N(CC)CC)cc1,-7.18%,–
COc1ccc([N+](=O)[O-])cc1NC(=O)C(C)OC(=O)C1c2ccccc2Oc2ccccc21 (configuration not stated),4.85%,–
CCn1c(-c2ccncc2)n[nH]c1=S,1.16%,–
OCCC1CN(Cc2cccn2-c2nccs2)CCN1CCc1ccccc1 (configuration not stated),11.6%,–
COC(=O)c1ccccc1SC1CC(=O)N(c2cccc(C)c2)C1=O (configuration not stated),–,17.8 µM (active)
O=C(Nc1ccncc1)c1cc(-c2ccccn2)nc2ccc(Br)cc12,0.055%,–
CC1(C)CC(=O)C(N=Nc2c(F)cccc2F)=C(O)C1,–,12.6 µM (active)
CSc1ccccc1NC(=O)CN(C)CC(=O)Nc1ccc(Cl)cc1[N+](=O)[O-],-2.42%,–
Cc1ccccc1C1CC(c2cccs2)=NN1S(C)(=O)=O (configuration not stated),-3.89%,–
